Several values for one entry are separate records, joined by “and”; a condition that tells them apart may be missing. Equal entries are not always repeated. Out of some 350,000 compounds screened, about 31,000 (8.9%) were called active. Not shown: some 15% with an inconclusive outcome. The sample holds actives, similar compounds and a random draw of the others, so the mix is not that of the screen. Calls follow the shape of the dose curve; as a rule, active = well fitted inhibition curve with a large enough effect; inconclusive = small, poorly fitted or top-dose-only effect; inactive = no such curve, though single readings can be large or run the other way. Some compounds were tested as several samples or in several runs, with calls that do not always agree.
What follows are compounds tested against Histone-lysine N-methyltransferase EHMT2 (Homo sapiens) (UniProt Q96KQ7) (assay: qHTS Assay for Inhibitors of Histone Lysine Methyltransferase G9a). Conditions: G9a H3K9 monomethylation, AlphaScreen, 2 h; series mostly up to 59 µM; activity, negative = inhibition: at the top concentration.
Procedure, shortened: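 G9a (20 nM) was preincubated 15 min with compound, then reacted 2 h at room temperature with 500 nM biotin-H3K9 peptide and 20 µM SAM. Monomethyl-H3K9 detected by AlphaScreen using anti-H3K9me1 antibody.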
% is scaled to controls: 0 for no effect and ±100 for the full control effect; potency is read from the fitted curve at half-maximal effect.
Also: nearly all actives have a fitted effect of over 75% in size.

Chain of Histone-lysine N-methyltransferase EHMT2 (Homo sapiens) (Q96KQ7 913-1193 limits assumed): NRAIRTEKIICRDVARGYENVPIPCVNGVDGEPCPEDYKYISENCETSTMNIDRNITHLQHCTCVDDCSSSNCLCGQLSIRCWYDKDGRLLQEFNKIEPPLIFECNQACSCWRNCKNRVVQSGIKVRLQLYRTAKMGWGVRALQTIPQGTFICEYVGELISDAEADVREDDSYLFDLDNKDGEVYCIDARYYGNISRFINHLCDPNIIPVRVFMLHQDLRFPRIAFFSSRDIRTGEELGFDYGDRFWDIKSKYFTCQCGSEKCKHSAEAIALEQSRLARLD

SMILES | activity, negative = inhibition | Potency
CCc1ccc(Nc2nn3c(=O)c4cc5c(cc4nc3s2)OCO5)cc1 | -48.5% (inactive) | –
O=c1cc(N2CCN(Cc3ccccc3)CC2)c(-c2ccccc2)n[nH]1 | 88.4% (inactive) | –
Cc1ccc(CN2CC(C(=O)NNC(=O)Cn3ccc(C(F)(F)F)n3)CC2=O)cc1 (configuration not stated) | -2.67% [at 12.7 µM] (inactive) | –
Cc1cccc(C)c1NC(=O)CSc1nc2c([nH]1)c(=O)n(C)c(=O)n2C | 1.79% (inactive) | –
CCOC(=O)C(C)n1cnc2c(nnn2-c2cccc(OC)c2)c1=O (configuration not stated) | 24% [at 102 µM] (inactive) | –
NC(=S)c1ccc(C(N)=S)o1 | – | 44.7 µM (active)
CC(C)c1ccc(NC(=O)c2ccc3c(O)c(S(=O)(=O)c4ccccc4)c(=O)[nH]c3c2)cc1 | -29.3% (inactive) | –
Cc1ccc(C(=O)N2c3ncnn3C3(CCCCC3)[C@@H]3CCCC[C@@H]32)cc1 | -3.48% (inactive) | –
COc1ccc(-c2nc3ccccc3s2)cc1NC(=O)COc1ccccc1C | 6.94% (inactive) | –
Cc1ccc(C(C)(C)C)c(OCCCCN2CCCC2)c1 | – | 8.91 µM (active)
O=C(c1ccc(Cn2cc([N+](=O)[O-])cn2)o1)N1CCCC1 | 14.9% [at 102 µM] (inactive) | –
Cc1ccc2c(=O)c(C(=O)c3cccc(Cl)c3)cn(CC(=O)NCc3ccccc3)c2n1 | 4.96% (inactive) | –
Nc1nnc(SCn2nnc3ccccc3c2=O)s1 | – | 28.2 µM (active)
Cc1ccc(C(=O)C[n+]2cc(-c3ccccc3)n3c2CCCCC3)cc1 | – | inactive and 50.1 µM (active)
Cc1ccccc1CCNC(=O)C1CCN(c2nc3ccccc3nc2C(F)(F)F)CC1 | 6.11% (inactive) | –
C=CC(=O)c1ccc2ccccc2c1 | – | 1.26 µM (active)
COC(=O)c1sc2ncccc2c1-n1c(C)ccc1C | -7.5% (inactive) | –
COc1ccc(-c2nc3c4ccccc4n(CC(=O)Nc4ccc(C(C)=O)cc4)c(=O)n3n2)cc1 | -0.383% (inactive) | –
COc1ccc(CNC(=O)Cc2coc3ccc(C(C)C)cc23)cc1 | 12% (inactive) | –
Cc1cccc(COc2ccccc2/C=N/Nc2ccc([N+](=O)[O-])cc2)c1 | – | 2.51 µM (active)
O=C(c1ccco1)N1CCC2(CC1)CN(c1ncccn1)C2 | 6.99% [at 12.7 µM] (inactive) | –
CCOc1ccc2[nH]c3nc(SCC(=O)NC4CCCC4)nnc3c2c1 | 12.1% (inactive) | –
CC(C)(C)CC(C)(C)NCC(O)COCCOc1ccc(Br)cc1 (configuration not stated) | 1.72% (inactive) | –

SMILES | activity, negative = inhibition | Potency
CC(C)CCN1CCC(C)(NC(=O)c2ccccc2)C1=O (configuration not stated) | -0.393% [at 0.501 µM] (inactive) | –
CCc1ccc(NC(=O)C(=O)NNC(=O)c2cccs2)cc1 | 18.7% [at 102 µM] (inactive) | –
CCN(Cc1ccccc1)C(=O)c1cn(-c2cccc(OC)c2)c(=O)c2ccccc12 | – | 11.2 µM (active)
CC(Sc1nn(-c2ccc(Cl)cc2)c(=S)s1)C(=O)NCC1CCCO1 (configuration not stated) | -32.1% [at 102 µM] (inactive) | –
COc1ccc(CN2C(=O)C(NC(=O)c3cccc(C)c3)(C(F)(F)F)N=C2c2ccccc2)cc1 (configuration not stated) | 5.18% (inactive) | –
CC(OC(=O)CCCOc1ccccc1)C(=O)Nc1ccc(Cl)cn1 (configuration not stated) | 34.7% [at 102 µM] (inactive) | –
CCN(CC)C(CNC(=O)CSc1nnnn1-c1cccc(F)c1)c1ccco1 (configuration not stated) | 5.11% [at 12.7 µM] (inactive) | –
O=C1[C@H]2[C@@H](c3ccc(Cl)cc3)N3C(=O)N(c4cccc(F)c4)C(=O)[C@@]3(Cc3ccccc3)[C@H]2C(=O)N1C1CCCCC1 | -8.78% [at 2.33 µM] (inactive) | –
CCOC(=O)C1CCCN(C(=O)c2ccc(C)c(S(=O)(=O)N3CCCCC3)c2)C1 (configuration not stated) | 38.4% [at 12.7 µM] (inactive) | –
CCC1(C)NC(=O)N(CC(=O)N2CCN(c3cccc(Cl)c3)CC2)C1=O (configuration not stated) | 17.9% [at 2.33 µM] (inactive) | –
C=CCn1c(SCC(=O)Nc2ccc(NC(C)=O)cc2)nc2sc(C)c(C)c2c1=O | 8.2% [at 12.7 µM] (inactive) | –
COc1ccccc1CNC(=O)C(=O)NCC(c1ccco1)S(=O)(=O)c1ccc(F)cc1 (configuration not stated) | -4.12% (inactive) | –
O=C(CC(c1cccs1)N1Cc2ccccc2C1=O)Nc1ccc(F)cc1F (configuration not stated) | -1.76% (inactive) | –
Cc1cccc(OCCSc2nc3ccccc3n2CC(=O)N2CCCCC2)c1C | – | 12.6 µM (active)
CCOc1ccc(NC(=O)CN(C)C(=O)Cn2c(=O)cnc3ccccc32)cc1OCC | 19.7% (inactive) | –
O=C(O)c1cc(S(=O)(=O)N(Cc2ccccc2)c2ccccc2)ccc1Cl | -15% [at 102 µM] (inactive) | –
O=S(=O)(NCCc1ccccn1)c1cc(Cl)cc(Cl)c1O | 22.1% [at 2.33 µM] (inactive) | –
COCCn1cnnc1SCC(=O)Nc1cccc(S(=O)(=O)N2CCCCC2)c1 | -9.19% [at 12.7 µM] (inactive) | –
C[C@@]12C(=O)N(c3cccc(Br)c3)C(=O)N1[C@H](c1ccc(Cl)cc1)[C@@H]1C(=O)N(C3CCCCC3)C(=O)[C@@H]12 | -8.19% [at 102 µM] (inactive) | –
CCn1c(CNC(=O)c2ccco2)nnc1SCC(=O)Nc1cccc(F)c1 | 11.1% [at 102 µM] (inactive) | –
CCCNC(=O)c1c(N)n(-c2ccc(S(N)(=O)=O)cc2)c2nc3ccccc3nc12 | – | 50.1 µM (active)
O=C(c1ccncc1)N1CCN(S(=O)(=O)c2cc(C(F)(F)F)cc(C(F)(F)F)c2)CC1 | -49.9% (inactive) | –
CCCc1[nH]nc2c1C(c1c(C)nn(-c3ccccc3)c1Cl)C(C#N)=C(N)O2 (configuration not stated) | -26.6% [at 12.7 µM] (inactive) | –

SMILES | activity, negative = inhibition | Potency
O=C(Nc1ccccc1)O/N=C1\CCCCC1c1ccc([N+](=O)[O-])cc1[N+](=O)[O-] (configuration not stated) | 8.25% [at 102 µM] (inactive) | –
CC(C)c1ccc(NC(=O)Cn2ncc3ccccc32)cc1 | 16.2% [at 102 µM] (inactive) | –
COc1ccc(C(C(O)C(=O)c2c[nH]c3ccccc23)N2CCN(c3ccccc3)CC2)cc1 (configuration not stated) | – | 25.1 µM (active)
Cc1csc(NC(=O)CSc2nc(=O)n(CCCN(C)C)c3c2CCC3)n1 | -47% [at 102 µM] (inactive) | –
CCOc1ccc(NC(=O)c2cc3c(=O)n(Cc4cccs4)ccc3nc2C)cc1 | -4.13% (inactive) | –
O=C(NNC(=O)c1cccc(S(=O)(=O)Nc2ccc(Cl)cc2)c1)c1ccc(=O)[nH]c1 | 17.2% [at 12.7 µM] (inactive) | –
Cc1ccc(Cl)c(OCC(=O)N(C)CC(=O)Nc2ccc(N3CCOCC3)cc2)c1 | 10.6% [at 0.501 µM] (inactive) | –
Cc1cc(=O)n(C)c(=O)n1CCCNc1ccccc1 | – | 15.8 µM (active)
O=[N+]([O-])c1cc([N+](=O)[O-])c(Oc2cc(F)cc(F)c2F)cc1NN1CCCCC1 | – | 15.8 µM (active)
CC1CN(C(=O)COC(=O)c2cccc(NS(=O)(=O)c3ccccc3)c2)CC(C)O1 (configuration not stated) | 3.95% [at 0.501 µM] (inactive) | –
COc1ccc(-n2ccn(CC(=O)Nc3ccc(C)c(C)c3)c(=O)c2=O)cc1OC | -34.1% (inactive) | –
O=C(Nc1ccccc1N1CCOCC1)c1ccc(OCc2cscn2)cc1 | -2.78% (inactive) | –
Cc1cc2nc(-c3ccc(NC(=O)c4cc5ccccc5o4)cc3)oc2cc1C | -32.2% (inactive) | –
Cn1c(=O)n(C)c2cc(S(=O)(=O)Nc3ccc(F)cc3)ccc21 | 72.7% [at 102 µM] (inactive) | –
Cc1nn2c(=O)cc(COC(=O)CNC(=O)c3ccc(F)cc3)nc2s1 | 1.25% (inactive) | –
Cc1cccc(N2CCN(C(=O)c3cc4c(=O)oc5ccccc5c4s3)CC2C)c1 (configuration not stated) | -6.57% (inactive) | –
CCC(=O)c1ccc(OCC(=O)Nc2ccc(N3CCCCC3)cc2)cc1 | 13.1% [at 12.7 µM] (inactive) | –
COc1ccccc1CN1CC2(CCN(S(=O)(=O)c3ccccc3)CC2)C1 | 8.67% [at 12.7 µM] (inactive) | –
CC(=O)c1ccc(OCCCC(=O)Nc2ccc(C)c(S(=O)(=O)N3CCOCC3)c2)cc1 | – | 50.1 µM (active)
COc1ccc(-n2nc3c(c2NC(=O)c2ccc(N4C(=O)CCC4=O)cc2)CSC3)cc1 | 20.2% [at 102 µM] (inactive) | –
CCOC(=O)CSc1nccc(N(C)C)c1C#N | -8.31% [at 102 µM] (inactive) | –
COc1ccc(-c2cn3nc(N4CCCC(C(=O)NCCCOC(C)C)C4)sc3n2)cc1 (configuration not stated) | -36.6% (inactive) | –
CCOC(=O)c1c(-c2ccccc2)csc1NC(=S)NC(=O)c1ccccc1 | -11.6% (inactive) | –

SMILES | activity, negative = inhibition | Potency
CCn1cc(C(=O)N2CC=C(c3ccccc3)CC2)c(=O)c2ccc(C)nc21 | – | 79.4 µM (active)
COc1ccc(CCNC(=O)CCNS(=O)(=O)c2cc(Br)cnc2N)cc1OC | 4.51% (inactive) | –
Cc1ccc(C)c(NC(CC(=O)c2ccccc2)C(=O)OCC(=O)c2cccs2)c1 (configuration not stated) | – | 28.2 µM (active)
CCOc1ccccc1NC(=O)CCn1cnnn1 | -19.1% (inactive) | –
Cc1occc1C(=O)Nc1nnc(-c2ccncc2)s1 | -37.1% [at 12.7 µM] (inactive) | –
COc1ccc(NC(=O)CSc2nc3ccccc3c(=O)n2C)cc1 | 7.85% [at 0.501 µM] (inactive) | –
COc1ccc(C(=O)Nc2ccc(CN3CCOCC3)cc2)cc1 | 39.7% [at 12.7 µM] (inactive) | –
COc1ccccc1C1=CC(=O)C[C@H](c2ccc(F)cc2)C1 | -10.3% [at 0.501 µM] (inactive) | –
Cc1ccc(-n2c(SCC(=O)c3ccccc3)nc3c([nH]c4ccccc43)c2=O)cc1 | 8.15% (inactive) | –
CCCCC(C(=O)OCC(=O)c1ccc(OC)cc1)N1C(=O)c2ccccc2C1=O (configuration not stated) | 22.3% (inactive) | –
Cc1cc(C)cc(NS(=O)(=O)Cc2ccccc2)c1 | 6.04% [at 102 µM] (inactive) | –
CN(CC1CCCN(CCc2cccc(C(F)(F)F)c2)C1)C(=O)c1ccc2nc[nH]c2c1 (configuration not stated) | -8.11% [at 102 µM] (inactive) | –
N#Cc1cccc(NC(=O)C2CCCN(C(=O)c3ccc(Cl)cc3)C2)c1 (configuration not stated) | 10.9% [at 12.7 µM] (inactive) | –
Cc1ccnc(NC(=O)CCC(=O)N(CC(=O)NCCc2ccccc2)Cc2cccs2)c1 | 7.27% [at 102 µM] (inactive) | –
COc1ccc(OC)c(CNC(=O)CN2C(=O)CCn3nc(-c4cn(C)c5ccccc45)cc32)c1 | -26.2% (inactive) | –
COc1c(Cl)cc(Cl)cc1C(=O)Nc1cccc2cccnc12 | 56.1% (inactive) | –
CCCC1=Nc2cc(C(=O)NCCN3CCCC3)ccc2Sc2ccccc21 | – | 79.4 µM (active)
COc1ccc(CNCCCO)cc1OC | 5.75% (inactive) | –
CC(C)(C)NC(=O)NCc1ccco1 | 9.25% [at 102 µM] (inactive) | –
Cn1c(=N)n(CC(O)c2ccccc2)c2ccccc21 (configuration not stated) | 9.45% (inactive) | –
O=C1CCCc2cc(S(=O)(=O)N3CCCC(C(=O)NCc4ccccc4)C3)ccc2N1 (configuration not stated) | -9.07% (inactive) | –
Cc1ccc2nc(S(=O)(=O)O)[nH]c2c1 | – | 89.1 µM (active)
CC(=O)N1c2ccc(S(=O)(=O)N3CCCC(C(=O)NCc4ccc(Cl)cc4)C3)cc2CC1C (configuration not stated) | 10.1% (inactive) | –
